MITF inh: MITF inhibitors, primary screen, biochemical, AlphaScreen, human; Microphthalmia-associated transcription factor (Homo sapiens), O75030; AlphaScreen MITF homodimerization, bead proximity signal; inhibition, % at 2.6 µM; hit rate 0.91% among 650,000; in the data active = inhibition above about 50%
TEAD-YAP block: TEAD-YAP interaction inhibition, primary screen, TEAD-YAP interaction inhibitor project, luminescence, HEK-TIYL cells. inhibition, % at 9.12 µM. TEAD-Gal4/YAP UAS-luciferase luminescence. AID 1259422, 2018. hit rate 1.4% among 640,000; in the data active = inhibition above about 32%
GPR151 activ: activators of human GPR151, primary screen, cell-based, PathHunter beta-arrestin, luminescence; G-protein coupled receptor 151 (Homo sapiens), Q8TDV0; hit rate 1% among 650,000; PathHunter beta-arrestin GPR151 cells; activation, % at 11.2 µM; in the data active = activation above about 4.9%
Target sequence (Q8TDV0 whole entry, looked up): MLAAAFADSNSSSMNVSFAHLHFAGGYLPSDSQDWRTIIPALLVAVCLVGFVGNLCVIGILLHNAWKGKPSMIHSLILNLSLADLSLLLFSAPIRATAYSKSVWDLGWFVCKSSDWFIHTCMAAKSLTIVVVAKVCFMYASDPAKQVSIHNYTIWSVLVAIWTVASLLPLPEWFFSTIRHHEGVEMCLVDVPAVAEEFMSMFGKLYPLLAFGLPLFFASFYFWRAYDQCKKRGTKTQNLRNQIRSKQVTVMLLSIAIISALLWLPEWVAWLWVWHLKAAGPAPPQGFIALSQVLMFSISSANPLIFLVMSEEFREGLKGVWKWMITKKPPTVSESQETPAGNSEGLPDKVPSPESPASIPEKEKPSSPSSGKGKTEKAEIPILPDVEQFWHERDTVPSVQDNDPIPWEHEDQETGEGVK
FBW7 act: FBW7 E3 ligase activators, primary screen, biochemical, AlphaScreen, human. normalized activity (activation), % at 26.1 µM. AlphaScreen FBW7–phospho-cyclin E peptide binding, activator screen. hit rate 0.13% among 650,000. F-box/WD repeat-containing protein 7 (Homo sapiens), Q969H0; in the data active = normalized activity above about 1.9%;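 also: purified mutant Fbw7 with reduced substrate affinity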
Of the large screens only hits and unclear results are named; the others gave an inactive call. In the library only some 3.4% were active in any assay of this set; here they are far more common.

Cc1cnc(CCNCc2c(C(=O)N3C[C@@H](C)O[C@@H](C)C3)nc3ccc(Cl)cn23)[nH]1	none
CC(=O)N1CCc2c(sc(NC(=O)Cc3cccc4ccccc34)c2C(N)=O)C1	none
CCN(CC)C(=O)C1CCCN(Cc2cccc(C)c2)C1 (configuration not stated)	none
O=C(O)c1ccc([C@@H]2Nc3ccc(F)cc3[C@@H]3C=CC[C@@H]32)cc1	MITF inh 66
O=C(NCc1ccccc1)NC1(C(=O)N2CCCCCC2)CCCCC1	none
O=c1c2c3c(sc2nc2c4ccccc4c(Cl)nn12)CCCCC3	none
CCN(CC)c1nc(-c2ccc(C(C)(C)C)cc2)nc2ccccc12	TEAD-YAP block 58
COc1ccccc1N=c1scc(-c2ccc(OC)c(OC)c2)n1CCCO	TEAD-YAP block 42
CCOC(=O)c1cnc(SCc2cccc(F)c2)nc1N	none
CC1CCCCN1C(=O)c1ccc(S(=O)(=O)c2cccc(Cl)c2)c([N+](=O)[O-])c1 (configuration not stated)	TEAD-YAP block 38
C=CCN1/C(=C/C=C/c2sc3ccccc3[n+]2CC=C)Sc2ccccc21	TEAD-YAP block 88.6
COc1ccccc1-n1c(SCC(=O)Nc2nc(C)cs2)nnc1-c1cccnc1	TEAD-YAP block 53.0
CCn1c(C(O)c2cc(OC)c(OC)c(OC)c2)nc2ccccc21 (configuration not stated)	FBW7 act 2.3
Cc1c(C(=O)OCC(C)C)[nH]c2c1C(=O)CC(c1ccco1)C2 (configuration not stated)	TEAD-YAP block 49
c1cnc(Nc2nc(NC3CC3)c3ncn(-c4ccsc4)c3n2)nc1	TEAD-YAP block 50
Cc1nonc1CNC1CCN(c2ccc(NC(=O)c3cnccn3)cc2)CC1	none
O=C1NC(=O)C(=Cc2cccc(OS(=O)(=O)c3ccc(Cl)cc3)c2)C(=O)N1	none
Cn1c(/C=C/c2cccc(Oc3ccccc3)c2)c([N+](=O)[O-])c(=O)n(C)c1=O	TEAD-YAP block 45.0
COc1ccc(C(=O)Nc2cccc3c(NC(=O)c4ccc(OC)cc4)cccc23)cc1	none
CCOC(=O)c1ccc2c(c1)sc1nc(-c3ccccc3)cn12	TEAD-YAP block 54
CCOC(=O)c1ccccc1NC(=O)C(C)N(c1ccc(Cl)cc1)S(C)(=O)=O (configuration not stated)	none
CN1CCN(c2cc(NCc3ccco3)c3c4c(onc24)-c2ccccc2C3=O)CC1	MITF inh 56
O=C(Nc1cc(Cl)ccc1O)c1ccc(Cl)c(C(=O)c2ccc(Cl)cc2)c1	TEAD-YAP block 33
Cc1nn2c(=O)c3c4c(sc3nc2c2ccccc12)CCCC4	TEAD-YAP block 52.1
O=C(NCc1ccccc1)c1ccc(CN2CCC(Cc3ccccc3)CC2)cc1	none
Cc1c(C(=O)Nc2nc3ccccc3s2)sc2ncn(CC(=O)Nc3cccc(C(F)(F)F)c3)c(=O)c12	none
NC(=O)N(N)c1nc(N2CCCCC2)nc(N2CCCCC2)n1	none
Cc1cc(S(=O)(=O)N2CCCc3ccccc32)ccc1-n1cnnn1	FBW7 act 2.1
N[C@H](Cc1cccc(F)c1)c1nc2ccc(-c3cn[nH]c3)cc2c(=O)[nH]1	TEAD-YAP block 67.9
CN(C)CCCNC(=S)Nc1cccc(Cl)c1Cl	none
O=C(O)C(Cc1ccccc1)N1C(=O)C2CCCCC2C1=O (configuration not stated)	FBW7 act 2.6
Cc1ccc2c(c1)c1nnc(SCC(=O)N3CCC(C)CC3)nc1n2C	none
CC1CCCN(c2cc(NCCO)c3c4c(onc24)-c2ccccc2C3=O)C1 (configuration not stated)	TEAD-YAP block 34
O=C1NC(c2ccccc2)=N/C1=C/c1ccccc1	none
COC(=O)c1cc(Cl)ccc1NC1=NS(=O)(=O)c2ccccc21	none
CCOC(=O)N1CCC(NC(=O)c2sc3nc(C)cc(C)c3c2-n2cccc2)CC1	none
CCN(CC)CCCNC(=O)C1CCCN(Cc2nc(-c3ccccc3C)oc2C)C1 (configuration not stated)	none
COc1ccc(CCNC(=O)N2CCN(Cc3nc4ccccc4[nH]3)CC2)cc1	none

High-throughput results from PubChem.
